Our source for the activity, negative = inhibition and Potency values is PubChem BioAssay (NCATS).

Results filed as inconclusive are left out. Unmarked numbers belong to inactive results. Calls of active or inactive are those of the source. The call rests on the fitted dose curve; in most records, active means well fitted inhibition curve with a large enough effect; inconclusive means small, poorly fitted or top-dose-only effect; inactive means flat fitted curve, though single readings scatter.
Potency means the concentration at half of the fitted maximal effect.

One experiment in a line: qHTS profiling for inhibitors of Plasmodium falciparum proliferation (AID 504749). Further: nearly all actives have a fitted effect of over 60% in size.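 On activity, negative = inhibition: 0% = DMSO vehicle and full inhibition = artemisinin control.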 The settings on record: P. falciparum in erythrocytes, SYBR Green DNA, 72 h; at 28.7 µM (top of the series); parasite line A. A digest of the protocol: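 Parasite proliferation within erythrocytes, 72 h exposure. Endpoint: SYBR Green I fluorescence after overnight lysis at room temperature. Controls: 0.29 uM artemisinin, DMSO.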
In general terms: Quantitative high-throughput screening tests each substance at several concentrations.
In the case of `CO/N=C(/C(=O)N[C@@H]1C(=O)N2C(C(=O)O)=CCS[C@H]12)c1csc(N)n1`, the activity, negative = inhibition was 1.12%.

In the case of `CC1CCC(C(C)C)C(OC(=O)c2ccccc2O)C1` (centres undefined), the activity, negative = inhibition was -1.98%.

Consider `CCC(=O)O[C@@H](OP(=O)(CCCCc1ccccc1)CC(=O)N1C[C@H](C2CCCCC2)C[C@H]1C(=O)O)C(C)C` (some centres undefined), for which the activity, negative = inhibition is -6.06%.

With `CC1(C)S[C@@H]2[C@H](NC(=O)COc3ccccc3)C(=O)N2[C@H]1C(=O)O`, the activity, negative = inhibition was 4.88%.

On to `O=NCc1ccc([N+](=O)[O-])o1`, for which the activity, negative = inhibition was -23.3%.

The experiment is the same for the next values; noted with them: P. falciparum in erythrocytes, SYBR Green DNA, 72 h; at 28.7 µM (top of the series); parasite line B.
For the molecule `CO/N=C(/C(=O)N[C@@H]1C(=O)N2C(C(=O)O)=CCS[C@H]12)c1csc(N)n1`, the activity, negative = inhibition is 9.16%.

For the molecule `CC1CCC(C(C)C)C(OC(=O)c2ccccc2O)C1` (centres undefined), the activity, negative = inhibition was 8.37%.

Turning to `CCC(=O)O[C@@H](OP(=O)(CCCCc1ccccc1)CC(=O)N1C[C@H](C2CCCCC2)C[C@H]1C(=O)O)C(C)C` (some centres undefined), the activity, negative = inhibition was -3.37%.

As to `CC1(C)S[C@@H]2[C@H](NC(=O)COc3ccccc3)C(=O)N2[C@H]1C(=O)O`, the activity, negative = inhibition was 4.38%.

For `O=NCc1ccc([N+](=O)[O-])o1`, the activity, negative = inhibition was 5.01%.

Still in this experiment, the particulars now being: P. falciparum in erythrocytes, SYBR Green DNA, 72 h; parasite line A.
As to `Cc1cc(CC(C)CC(C)(C)C)n(O)c(=O)c1` (centres undefined), the Potency is 1780 nM (active).

On to `CC(C)(CO)C(O)C(=O)NCCCC(=O)O` (centres undefined), for which the Potency is 14.1 nM (active).

For the molecule `CO[C@@H]1[C@@H](OC2OC(C)C(OC3CC(C)(O)C(OC(=O)CC(C)C)C(C)O3)C(N(C)C)C2O)[C@@H](CC=O)C[C@@H](C)C(=O)/C=C\C2O[C@H]2C[C@@H](C)OC(=O)C[C@H]1OC(C)=O` (some centres undefined), the Potency is 11200 nM (active).

Take `CC(=O)O[C@@]12CO[C@@H]1C[C@H](O)[C@@]1(C)C(=O)[C@H](O)C3=C(C)[C@@H](OC(=O)C(O)[C@@H](NC(=O)OC(C)(C)C)c4ccccc4)C[C@@](O)([C@@H](OC(=O)c4ccccc4)[C@H]21)C3(C)C` (some centres undefined): the Potency was 31.6 nM (active).

`CCN1/C(=C/C=C/C=C/c2sc3ccccc3[n+]2CC)Sc2ccccc21`: the Potency is 2820 nM (active).

The experiment is the same for the next values; noted with them: P. falciparum in erythrocytes, SYBR Green DNA, 72 h; parasite line B.
In the case of `Cc1cc(CC(C)CC(C)(C)C)n(O)c(=O)c1` (centres undefined), the Potency was 1000 nM (active).

Take `CO[C@@H]1[C@@H](OC2OC(C)C(OC3CC(C)(O)C(OC(=O)CC(C)C)C(C)O3)C(N(C)C)C2O)[C@@H](CC=O)C[C@@H](C)C(=O)/C=C\C2O[C@H]2C[C@@H](C)OC(=O)C[C@H]1OC(C)=O` (some centres undefined): the Potency is 10000 nM (active).

`CC(=O)O[C@@]12CO[C@@H]1C[C@H](O)[C@@]1(C)C(=O)[C@H](O)C3=C(C)[C@@H](OC(=O)C(O)[C@@H](NC(=O)OC(C)(C)C)c4ccccc4)C[C@@](O)([C@@H](OC(=O)c4ccccc4)[C@H]21)C3(C)C` (some centres undefined): the Potency was 28.2 nM (active).

As to `CCN1/C(=C/C=C/C=C/c2sc3ccccc3[n+]2CC)Sc2ccccc21`, the Potency was 3980 nM (active).
